Where “and” joins values, the source holds several entries; their conditions need not be identical. Equal entries are not always repeated. Screen size: about 260,000 compounds; about 1,500 (0.58%) were called active. Inconclusive results (about 5%) are left out.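 The calls were made as follows: active = inhibition above a set limit at one or more doses, reproduced on every date tested; inconclusive = results disagree between test dates, or hit never tested in dose response; inactive = the rest.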 Only a sample is shown. Entries with a potency or affinity are not part of this list.
molecular target: Virion infectivity factor (Human immunodeficiency virus type 1 group M subtype B (isolate BH10)) + Virion infectivity factor (Human immunodeficiency virus type 1 group M subtype B (isolate BRU/LAI)) + Virion infectivity factor (Human immunodeficiency virus type 1 group M subtype B (isolate PCV12)) + Virion infectivity factor (Human immunodeficiency virus type 1 group M subtype B (isolate HXB2)) + DNA dC->dU-editing enzyme APOBEC-3G (Homo sapiens) (UniProt P69720+P69721+P69722+P69723+Q9HC16); assay: HIV-1 Vif–A3G interaction blockers – biochemical, TR-FRET, GST-Vif 1-94, biotin-A3G peptide, dose response retest, primary screen (AID 1117319); details: TR-FRET GST-Vif / biotin-A3G peptide binding; hits give high values;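 also: Vif residues 1-94 fused to GST binding biotinylated APOBEC3G peptide 110-148; 0% = full assay without inhibitor and 100% = GST in place of GST-Vif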

inhibition, inactive:
CCC(NC(=O)NNC(N)=S)(C(F)(F)F)C(F)(F)F 2.24%
CCOc1ccccc1N1CCN(C(=O)c2ccc(-c3ccc(OC(C)=O)cc3)cc2)CC1 -6.48%
Cc1cc(C)c(C(=O)CSc2nnc(C)s2)c(C)c1 -3.21%
CCOC(=O)C1C(=O)CC(C)(O)C(C(=O)OCC)C1c1cccc(OC(F)(F)C(F)F)c1 (stereo not drawn) 1.49%
Cc1cccc(OCc2nc(C#N)c(NCc3ccc4c(c3)OCO4)o2)c1 2.3%
C[C@H](NC(=O)c1ccco1)C(=O)OCC(=O)N1CC(=O)Nc2ccccc21 1.38%
COc1ccccc1NC(=O)CN(c1ccccc1F)S(C)(=O)=O 2.7%
Cc1ccc(S(=O)(=O)Nc2cccc(C(=O)N3CCN(c4ccccc4O)CC3)c2)cc1F -3.67%
COc1ncnc2c1ncn2CCCN(C)CCc1ccccn1 3.23%
Nc1nc(N)c2c(n1)CN(Cc1ccc(Cl)cc1)C2 -2.69%
Cc1cccc(C(=O)N/N=C/c2cc(Br)c(Br)o2)c1 0.73%
Cc1ccc(C(=O)N/N=C\c2ccc(-c3ccc(Cl)cc3)o2)cn1 23.4%
COC(=O)COc1ccc(S(=O)(=O)Nc2ccc3c(c2)OCCO3)cc1Cl -0.68%
COc1cccc(CNC(=O)CCCNS(=O)(=O)c2cccs2)c1 22.8%
COc1cccc(CNC(=O)CCS(=O)(=O)c2cccs2)c1 -7.15%
CC1(C)CC(=O)c2cc(OCC(=O)NCCCN3CCN(c4ccc(F)cc4)CC3)ccc2O1 -7.66% and 5.99%
O=C(O)CN1C(=O)CNC1=O -0.07%
CC(=O)Nc1ccc(S(=O)(=O)NCC(=O)OCC(=O)NCc2ccco2)cc1 7.01%
CCOC(=O)C1CCCN(C(=O)COC(=O)c2cc(=O)c3ccccc3o2)C1 (stereo not drawn) 29.1%
CC(C)n1cc(CN2CCCC(CNS(=O)(=O)c3cccc4cccnc34)C2)cn1 (stereo not drawn) 10.9%
COC(=O)c1cccc(-n2c(C)cc(/C=C3\SC(=O)NC3=O)c2C)c1 3.07%
Cc1ccc(-n2c(C)cc(/C=C3\SC(=O)NC3=O)c2C)cc1 -6.8%
Cc1nn(C)cc1/C=C1\SC(=S)NC1=O -1.22%
Cc1cc(/C=C2\SC(=S)NC2=O)c(C)n1-c1ccc(O)cc1 71.3%
Cc1cc(/C=C2\SC(=S)NC2=O)c(C)n1C1CC1 30.7%
Cc1cc(/C=C2\SC(N)=NC2=O)c(C)n1-c1ccccc1 19.3%
COc1cccc(CNC(=O)Cn2ncc3c(=O)oc4ccccc4c32)c1 -6.25%
Cc1cccc(-n2ccc(=O)c(C(=O)O)n2)c1 -11%
O=C(Nc1ccc(Cl)c(S(=O)(=O)N2CCOCC2)c1)c1ccccn1 -0.06%
O=C(O)CCCN1C(=O)C2C3CCC(C3)C2C1=O (stereo not drawn) 6.83%
Cc1cc(/C=N/Nc2ccc([N+](=O)[O-])cn2)c(C)n1-c1ccccc1 6.45%
Cc1cccc(C)c1-n1c(C)cc(/C=N\Nc2ccc([N+](=O)[O-])cn2)c1C 10.6%
Cc1ccccc1-n1c(C)cc(/C=N/Nc2ccc([N+](=O)[O-])cn2)c1C 6.93%
Cc1ccc(-n2c(C)cc(/C=N/Nc3ccc([N+](=O)[O-])cn3)c2C)cc1 12.6%
Cn1ncc(Cl)c1C(=O)NC(=S)Nc1sc2c(c1C#N)CCCCC2 1.11%
CC(=O)N(C1=C(O)c2ccccc2C(=O)C1=O)C1CCCCC1 -2.6%
O=C(NCc1ccco1)c1cccnc1Cl 2.06%
COc1cccc(NC(=O)Nc2cccs2)c1 19.8%
COc1ccc(NC(=O)Nc2cccs2)cc1Cl 3.45%
CC[C@@H]1CCCCc2ccccc2[C@@H](C(=O)C[C@@H](O)CC(C)=O)OC1=O -2.17%
C/C=C(\C)C(=O)Nc1cccc(C2=NOC3(C2)C[C@H](C(N)=O)N(C(=O)C(c2ccccc2)c2ccccc2)C3)c1 (stereo partly drawn) 17.8%
CCCCCC(=O)Nc1cccc(C2=NOC3(C2)C[C@H](C(N)=O)N(C(=O)CCCCC)C3)c1 (stereo partly drawn) 14.4%
C/C=C(/C)C(=O)Nc1cccc(C2=NOC3(C2)C[C@@H](C(N)=O)N(C(=O)CCCCC)C3)c1 (stereo partly drawn) 4.38%
C/C=C(\C)C(=O)Nc1cccc(C2=NOC3(C2)C[C@H](C(N)=O)N(C(=O)c2cc([N+](=O)[O-])cc([N+](=O)[O-])c2)C3)c1 (stereo partly drawn) 9.79%
CCC(=O)Nc1cccc(C2=NOC3(C2)C[C@@H](C(N)=O)N(C(=O)COc2ccc(Cl)cc2)C3)c1 (stereo partly drawn) 1.74%
CCC(=O)Nc1cccc(C2=NOC3(C2)C[C@@H](C(N)=O)N(C(=O)c2cc([N+](=O)[O-])cc([N+](=O)[O-])c2)C3)c1 (stereo partly drawn) 9.27%
CCC(=O)Nc1cccc(C2=NOC3(C2)C[C@@H](C(N)=O)N(C(=O)C(c2ccccc2)c2ccccc2)C3)c1 (stereo partly drawn) 5.6%
C=C(C)C(=O)N1CC2(CC(c3cccc(NC(=O)COc4ccc(Cl)cc4)c3)=NO2)C[C@@H]1C(N)=O (stereo partly drawn) -2.13%
Cc1ccc(-c2cc(C(=O)NC3=NCCS3)c3ccccc3n2)cc1C -1.5%
O=S(=O)(CC=CCS(=O)(=O)c1ccccc1)c1ccccc1 -17%
Cc1nc2nc(C(F)(F)F)[nH]c2nc1C 0.02%
CC(C)(C)NC(=O)C(c1ccc(F)cc1)N(Cc1ccco1)C(=O)CCC(=O)Nc1nccs1 (stereo not drawn) 5.5%
CN[C@@H](C)C(=O)NC[C@H]1O[C@@H](n2cnc3c(N)ncnc32)[C@H](O)[C@@H]1O -3.01%
CC1(C)CC(=O)c2c(O)cc(O)cc2O1 -0.4%
C/C=C(/C)C(=O)Nc1cccc(C2=NOC3(C2)C[C@@H](C(N)=O)N(C(=O)CC(c2ccccc2)c2ccccc2)C3)c1 (stereo partly drawn) 24%
C/C=C(/C)C(=O)Nc1cccc(C2=NOC3(C2)C[C@@H](C(N)=O)N(C(=O)/C=C/CC)C3)c1 (stereo partly drawn) 13.8%
CCC(=O)Nc1cccc(C2=NOC3(C2)C[C@@H](C(N)=O)N(C(=O)CC(c2ccccc2)c2ccccc2)C3)c1 (stereo partly drawn) 7.06%
C/C=C\C(=O)Nc1cccc(C2=NOC3(C2)C[C@H](C(N)=O)N(C(=O)/C=C/CC)C3)c1 (stereo partly drawn) 5.75%
CCC(C)(C(=O)NC1CCCCC1)N(Cc1cccs1)C(=O)Cc1cccs1 (stereo not drawn) 23.9%
COc1cccc(OC)c1NC(=O)C1CCCN1C(=O)Nc1cccc(Cl)c1 (stereo not drawn) -0.22%
O=C(/C=C/c1cccc([N+](=O)[O-])c1)Nc1ccccn1 7.78%
CCOc1ccccc1NC(=O)COC(=O)COc1cccc2c1OC(C)(C)C2 2.02%
COC(=O)C(C)N1C(=O)S/C(=C\c2ccc(-c3ccc(C(=O)O)cc3C)o2)C1=O (stereo not drawn) 15.9%
O=C(O)c1ccccc1-c1ccc(/C=C2\SC(=O)N(c3ccccc3)C2=O)o1 3.86%
Cc1cccc(-n2ccnc2SCC(=O)O)c1C -0.53%
O=C(COc1ccc(Cl)cc1Cl)c1ccc[nH]1 19.3%
Cc1ccccc1OCC(=O)OCC(=O)c1ccc[nH]1 7.12%
Cc1ccnc(NC(=O)CCNC(=O)c2ccc(Cl)cc2)c1 -5.97%
COc1ccccc1N1CCN(C(=O)CSc2nnc(NC(=O)C3CC3)s2)CC1 9.27%
c1ccc(C2CNCCc3ccccc32)cc1 (stereo not drawn) -8.69%
CN1CCc2cc(Cl)c(O)cc2[C@@H](c2ccccc2)C1 -6.09%
CCc1cccc(C)c1NC(=O)Nc1c(Br)cnn1C -8.57%
Cc1ccc(S(=O)(=O)N2C[C@H]3[C@H]4C(=O)N(c5ccccc5)C(=O)[C@H]4C[C@H](OC(=O)NC4CCCC4)[C@@]3(O)C2)cc1 -0.48%
CC(OC(=O)c1ccc2c(c1)OCCO2)C(=O)NC1CCCCC1C (stereo not drawn) -7.15%
COc1ccc(C=C2C(=O)c3ccccc3C2=O)cc1O 4.34%
COc1cc(C=C2C(=O)c3ccccc3C2=O)ccc1O -0.66%
CCOC(=O)C1=C(C)NC(SCC(N)=O)=C(C#N)C1c1cccs1 (stereo not drawn) -2.81%
C#CCSC1=C(C#N)C(c2cccs2)C(C(=O)OCC)=C(C)N1 (stereo not drawn) 8.23%
Cn1c(SCC(=O)Nc2sc3c(c2C#N)CCC3)nnc1C1COc2ccccc2O1 (stereo not drawn) 2.45% and 32%
CCOC(=O)c1oc2ccccc2c1COC(=O)CNC(=O)c1cccc(C)c1 -6.29%
CN(C)Cc1c(C(=O)N/N=C/c2cccc(OCc3ccccc3)c2)nnn1-c1nonc1N 19.4%
CCN(CC)c1ccc(C(=O)NNC(=O)c2cccn2C)cc1 5.54%
O=C(O)c1ccc2c(c1)CCCN2 -1.03%
O=S(=O)(c1ccc2c(c1)CCCN2)N1CCCCC1 8.06%
CCOc1ccc(NC(=O)CN2CCN(CC(=O)Nc3ccc(C(N)=O)cc3)CC2)cc1 -3.98%
COc1ccc2c(c1)CC/C(=C/c1ccccn1)C2=O -2.19%
Cc1ccsc1/C=C/C1=Cc2c(sc(NC(=O)CSc3n[nH]c(N)n3)c2C#N)C(C)(C)C1 22.1%
CCOc1ccc(/C=C/C2=Cc3c(sc(NC(=O)CSc4n[nH]c(N)n4)c3C#N)C(C)(C)C2)cc1 1.67%
